# Measured values reported in PubChem BioAssay (Tox21).
# “And” between values parts separate entries of the source, which are not always exact repeats. Equal values may be shown once. Values without a mark were called inactive. Results filed as inconclusive are left out. Entries that show only a call come without a potency. The source made the active and inactive calls. Unless noted, the call rests on the fitted dose curve; in most records, active means well fitted curve in the direction sought with a large enough effect in the repeat runs; inconclusive means weak or mixed curves; inactive means no such curve, though single readings can be large; an effect the other way counts as inactive or inconclusive.
# Assays:
# [1] = Human pregnane X receptor (PXR) small molecule agonists, qHTS cell viability counter screen (AID 1346977); further: nearly all actives have a fitted effect of over 50% in size; further: potency means the concentration at half of the fitted maximal effect
# Procedure, shortened: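 HepG2 cells stably carrying the PXR-Luc reporter are cultured with 5% charcoal-stripped FBS and treated with compounds for 24hr. CellTiter-Fluor is added at 23hr and fluorescence is read after 1hr.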
# [2] = Caspase-3/7 induction in HepG2 cells by small molecules, qHTS assay (AID 1346978); further: nearly all actives have a fitted effect of over 15% in size; further: potency means the concentration at half of the fitted maximal effect
# Procedure, shortened: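 Wild-type HepG2 cells (2,000/well) were settled 5 h at 37 C, 5% CO2, then exposed to compounds in DMSO for 17 h. Caspase-3/7 activity was read by luminescence 30 min after adding Caspase-Glo 3/7 reagent at room temperature.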
# [3] = Caspase-3/7 induction in CHO-K1 cells by small molecules, qHTS cell viability counter screen (AID 1346979); further: nearly all actives have a fitted effect of over 35% in size; further: potency means the concentration at half of the fitted maximal effect
# Procedure, shortened: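 Seeding: 1,500 CHO-K1 cells/well. Rest: 5hr, 37C. Treatment: compounds in DMSO, 16hr. Read: CellTiter-Fluor, 1hr, fluorescence.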
# [4] = Caspase-3/7 induction in CHO-K1 cells by small molecules, qHTS assay (AID 1346980); further: nearly all actives have a fitted effect of over 15% in size
# Procedure, shortened: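 Wild-type cells were seeded at 1,500 per well and settled 5 hr at 37 C, 5% CO2, then exposed to DMSO-dissolved compounds for 17 hr. Caspase-Glo 3/7 reagent was added, and luminescence was read after 30min at room temperature.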
# [5] = Caspase-3/7 induction in HepG2 cells by small molecules, qHTS cell viability counter screen (AID 1346981); further: nearly all actives have a fitted effect of over 30% in size; further: potency means the concentration at half of the fitted maximal effect
# Procedure, shortened: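 Fluorescence read-out of live-cell protease activity (CellTiter-Fluor) after 1 hr with reagent. This was measured in the same wells as the caspase-3/7 luminescence, on HepG2 cells exposed to DMSO-dissolved compounds for 16 hr at 37 C.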
# [6] = target: Nuclear receptor subfamily 1 group I member 2 (Homo sapiens) (UniProt O75469); experiment: Human pregnane X receptor (PXR) small molecule agonists, qHTS assay (AID 1346982); further: nearly all actives have a fitted effect of over 35% in size; further: potency means the concentration at half of the fitted maximal effect
# Procedure, shortened: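 HepG2 PXR-Luc reporter line, 5% charcoal-stripped FBS; 5 hr pre-incubation, compound (DMSO) 24 hr at 37 C/5% CO2; ONE-Glo 30 min RT; luminescence read-out.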
# [7] = target: Nuclear receptor subfamily 1 group I member 2 (Rattus norvegicus) (UniProt Q9R1A7); experiment: Rat pregnane X receptor (rPXR) activation by small molecules, qHTS assay (AID 1346983); conditions: rPXR luciferase reporter cells, One-Glo luminescence, 24 h; hits give high values; further: nearly all actives have a fitted effect of over 20% in size
# Procedure, shortened: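 Cell-based rPXR luciferase reporter assay, 2,000 cells per well, rested 5hr at 37 C before compound addition in DMSO, then 24 hr at 37 C. One-Glo reagent was added and luminescence read after 30 min at room temperature.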
# [8] = target: Nuclear receptor subfamily 1 group I member 2 (Homo sapiens) (UniProt O75469); experiment: CYP3A4 induction through human pregnane X receptor (PXR) by small molecules, qHTS assay (AID 1346984); further: nearly all actives have a fitted effect of over 40% in size
# Procedure, shortened: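 HepG2-derived DPX-2 line carrying PXR plus a CYP3A4-promoter luciferase reporter; cells plated 5 hr, compound-exposed 24 hr at 37C. CYP3A4 activity probed with 3uM (final) Luciferin-IPA for 3hr, then luciferase read after One-Glo.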
# [9] = target: Nuclear receptor subfamily 1 group I member 2 (Homo sapiens) (UniProt O75469); experiment: Human pregnane X receptor (PXR) activation by small molecules, qHTS assay (AID 1346985); further: nearly all actives have a fitted effect of over 40% in size
# Procedure, shortened: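 DPX-2 cells (HepG2 co-transfected with a PXR response element and a CYP3A4-promoter luciferase construct) were seeded at 2,000 per well, rested 5 hr at 37C, then exposed to DMSO-dissolved compounds for 24 hr. Activation was read as luciferase luminescence.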
# [10] = target: Acetylcholinesterase (Homo sapiens) (UniProt P22303); experiment: Acetylcholinesterase (AChE) small molecule antagonists: colormetric cell-based qHTS assay (AID 1347395; calls by dose curve; further: nearly all actives have a fitted effect of over 30% in size)
# Procedure, shortened: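 Quantitative HTS in attached SH-SY5Y cells: 30 min compound exposure, then 90 min with acetylthiocholine and DTNB at 37 C; colour from thiocholine reports AChE activity.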
# [11] = target: Acetylcholinesterase (Homo sapiens) (UniProt P22303); experiment: Acetylcholinesterase (AChE) small molecule antagonists: enzyme-based qHTS assay (AID 1347397; calls by dose curve; further: nearly all actives have a fitted effect of over 55% in size); conditions: Potency: AChE enzyme activity inhibition; outcome: AChE enzyme activity inhibition
# Procedure, shortened: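 Compound or DMSO vehicle was pin-transferred onto recombinant human AChE (50 mU/mL as dispensed) and left 30 min at room temperature. Acetylthiocholine with DTNB then started the reaction, read colorimetrically 10 min later.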
# [12] = target: Acetylcholinesterase (Homo sapiens) (UniProt P22303); experiment: Acetylcholinesterase (AChE) small molecule antagonists: fluorescence cell-based qHTS assay (AID 1347398; calls by dose curve; further: nearly all actives have a fitted effect of over 50% in size; further: potency means the concentration at half of the fitted maximal effect); conditions: Potency: AChE activity; outcome: AChE activity
# Procedure, shortened: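 Using neuroblastoma SH-SY5Y cells as the enzyme source, test chemicals are preincubated 30 min at 37 C; AChE-driven acetylthiocholine cleavage is then quantified by thiocholine-dependent Thiolite Green fluorescence after 40 min at room temperature.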
# [13] = target: Acetylcholinesterase (Homo sapiens) (UniProt P22303); experiment: Acetylcholinesterase (AChE) small molecule antagonists: enzyme-based qHTS assay with human liver microsomes (AID 1347399; calls by dose curve; further: nearly all actives have a fitted effect of over 60% in size); conditions: Potency: qHTS inhibition; outcome: qHTS inhibition
# Procedure, shortened: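 Recombinant human AChE (50 mU/mL in the enzyme mix) and human liver microsomes (0.25 mg/mL final) were preincubated with compound and NADPH (0.25 mg/mL final) for 30 min at 37 C. Acetylthiocholine/DTNB was then added; thiocholine was read colorimetrically after 10 min at room temperature.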
# [14] = target: Cytochrome P450 2D6 (Homo sapiens) (UniProt P10635); experiment: Cytochrome P450 Family 2 Subfamily D Member 6 (CYP2D6) small molecule antagonists: luciferase reporter qHTS assay (AID 1671196); further: nearly all actives have a fitted effect of over 50% in size; further: potency means the concentration at half of the fitted maximal effect
# Procedure, shortened: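 Luminogenic proluciferin substrate, CYP2D6 enzyme; 10 min RT preincubation with compound, NADPH regeneration system added, 1 h RT. Stop/detection reagent, 20 min RT, luminescence read (RLU). Signal proportional to CYP activity.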
# [15] = target: Cytochrome P450 2C19 (Homo sapiens) (UniProt P33261); experiment: Cytochrome P450 Family 2 Subfamily C Member 19 (CYP2C19) small molecule antagonists: luciferase reporter qHTS assay (AID 1671197); further: nearly all actives have a fitted effect of over 65% in size; further: potency means the concentration at half of the fitted maximal effect
# Procedure, shortened: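 CYP2C19 P450-Glo, 1536-well qHTS. Cpd + enzyme/proluciferin substrate 10 min RT; + NADPH regen, 37C 1 h; stop with luciferin detection reagent, 20 min RT, luminescence (RLU). Pos ctrl ketoconazole.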
# [16] = target: Cytochrome P450 2C9 (Homo sapiens) (UniProt P11712); experiment: Cytochrome P450 Family 2 Subfamily C Member 9 (CYP2C9) small molecule antagonists: luciferase reporter qHTS assay (AID 1671198); further: nearly all actives have a fitted effect of over 50% in size; further: potency means the concentration at half of the fitted maximal effect
# Procedure, shortened: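 CYP2C9 activity was measured with a P450-Glo proluciferin substrate. Enzyme–substrate mix was held with compound for 10 min at room temperature, then NADPH regeneration solution was added for 1 h at 37C. Luciferin product was read as luminescence.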
# [17] = target: Cytochrome P450 1A2 (Homo sapiens) (UniProt P05177); experiment: Cytochrome P450 Family 1 Subfamily A Member 2 (CYP1A2) small molecule antagonists: luciferase reporter qHTS assay (AID 1671199); further: nearly all actives have a fitted effect of over 50% in size; further: potency means the concentration at half of the fitted maximal effect
# Procedure, shortened: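 Luminescence readout (relative luminescence units) after luciferin detection reagent, 20 min RT. Preceded by 1 h room-temperature CYP1A2 reaction with NADPH regeneration solution following 10 min compound preincubation with enzyme and proluciferin substrate. Furafylline positive control.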
# [18] = target: Voltage-gated inwardly rectifying potassium channel KCNH2 (Homo sapiens) (UniProt Q12809); experiment: Human Ether-a-go-go-Related Gene (hERG) channel small molecule antagonists: fluorescence cell-based qHTS assay (AID 1671200); further: nearly all actives have a fitted effect of over 50% in size; further: potency means the concentration at half of the fitted maximal effect
# Procedure, shortened: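 First, 1000 cells per well are seeded and cultured overnight at 37 C. Next, FluxOR II dye is loaded for 1 h at room temperature, protected from light. After 10 more minutes, stimulus is added and fluorescence is read.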
# [19] = target: Cytochrome P450 3A4 (Homo sapiens) (UniProt P08684); experiment: Cytochrome P450 Family 3 Subfamily A Member 4 (CYP3A4) small molecule antagonists: luciferase reporter qHTS assay (AID 1671201)
# Procedure, shortened: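 Enzyme and proluciferin substrate are mixed with test chemicals for 10 min, then NADPH regeneration system drives turnover for 1 h at room temperature. A detection reagent halts the reaction; luminescence after 20 min gives relative activity.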
# Cytochrome P450 2C19 (Homo sapiens), sequence (P33261 whole entry, looked up): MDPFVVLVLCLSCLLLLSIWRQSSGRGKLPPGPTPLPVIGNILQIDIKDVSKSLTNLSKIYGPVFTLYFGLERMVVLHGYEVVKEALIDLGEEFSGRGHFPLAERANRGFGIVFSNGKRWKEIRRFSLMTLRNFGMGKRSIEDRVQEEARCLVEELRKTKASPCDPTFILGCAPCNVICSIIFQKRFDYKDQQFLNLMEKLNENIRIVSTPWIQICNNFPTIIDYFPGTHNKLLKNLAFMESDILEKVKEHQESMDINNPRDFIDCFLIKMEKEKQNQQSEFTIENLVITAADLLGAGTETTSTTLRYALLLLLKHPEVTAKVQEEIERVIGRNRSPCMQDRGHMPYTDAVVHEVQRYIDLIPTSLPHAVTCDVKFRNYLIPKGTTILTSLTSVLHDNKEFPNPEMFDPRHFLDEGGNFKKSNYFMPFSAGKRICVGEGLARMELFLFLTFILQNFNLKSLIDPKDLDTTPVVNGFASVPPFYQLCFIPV
# Voltage-gated inwardly rectifying potassium channel KCNH2 (Homo sapiens), sequence (Q12809 whole entry, looked up): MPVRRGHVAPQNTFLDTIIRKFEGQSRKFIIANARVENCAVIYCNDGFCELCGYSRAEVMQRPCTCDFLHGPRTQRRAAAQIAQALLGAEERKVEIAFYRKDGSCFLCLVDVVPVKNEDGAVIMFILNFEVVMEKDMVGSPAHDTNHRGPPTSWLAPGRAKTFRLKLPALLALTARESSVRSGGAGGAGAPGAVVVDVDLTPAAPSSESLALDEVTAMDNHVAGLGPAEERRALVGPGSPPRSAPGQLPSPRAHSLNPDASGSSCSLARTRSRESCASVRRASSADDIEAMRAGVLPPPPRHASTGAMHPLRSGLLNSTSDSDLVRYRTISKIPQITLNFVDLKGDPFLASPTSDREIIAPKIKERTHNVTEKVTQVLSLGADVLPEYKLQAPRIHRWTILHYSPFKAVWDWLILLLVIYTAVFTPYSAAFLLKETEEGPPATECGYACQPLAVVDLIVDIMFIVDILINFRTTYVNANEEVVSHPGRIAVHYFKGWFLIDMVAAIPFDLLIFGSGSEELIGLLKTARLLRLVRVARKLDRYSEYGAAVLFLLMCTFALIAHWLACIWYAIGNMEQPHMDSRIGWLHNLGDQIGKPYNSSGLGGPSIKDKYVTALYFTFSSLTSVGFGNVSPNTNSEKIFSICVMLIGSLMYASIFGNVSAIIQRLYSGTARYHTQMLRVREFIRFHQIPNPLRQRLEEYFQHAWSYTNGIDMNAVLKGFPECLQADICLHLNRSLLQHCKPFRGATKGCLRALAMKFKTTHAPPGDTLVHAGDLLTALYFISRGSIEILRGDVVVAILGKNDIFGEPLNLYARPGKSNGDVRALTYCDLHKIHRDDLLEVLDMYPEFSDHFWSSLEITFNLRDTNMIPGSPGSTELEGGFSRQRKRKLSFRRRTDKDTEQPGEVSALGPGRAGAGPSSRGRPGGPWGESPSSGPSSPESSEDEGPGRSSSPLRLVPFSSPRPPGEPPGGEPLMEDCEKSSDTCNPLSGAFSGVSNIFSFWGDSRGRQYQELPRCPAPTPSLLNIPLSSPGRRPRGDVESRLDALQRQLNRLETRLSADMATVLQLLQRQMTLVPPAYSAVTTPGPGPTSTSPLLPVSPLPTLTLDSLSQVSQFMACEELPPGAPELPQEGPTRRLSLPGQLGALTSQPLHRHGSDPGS
# Nuclear receptor subfamily 1 group I member 2 (Homo sapiens), sequence (O75469 whole entry, looked up): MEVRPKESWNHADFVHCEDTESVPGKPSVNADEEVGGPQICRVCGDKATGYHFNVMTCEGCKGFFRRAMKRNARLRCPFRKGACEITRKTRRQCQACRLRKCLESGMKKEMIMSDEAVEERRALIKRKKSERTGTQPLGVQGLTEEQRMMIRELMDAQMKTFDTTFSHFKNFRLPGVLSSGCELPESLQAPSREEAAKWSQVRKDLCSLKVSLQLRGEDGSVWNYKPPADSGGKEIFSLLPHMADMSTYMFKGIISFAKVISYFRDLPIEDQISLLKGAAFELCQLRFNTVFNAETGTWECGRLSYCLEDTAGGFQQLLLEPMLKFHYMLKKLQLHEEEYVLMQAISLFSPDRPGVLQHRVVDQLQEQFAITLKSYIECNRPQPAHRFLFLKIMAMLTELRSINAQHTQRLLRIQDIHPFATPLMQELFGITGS
# Cytochrome P450 2D6 (Homo sapiens), sequence (P10635 whole entry, looked up): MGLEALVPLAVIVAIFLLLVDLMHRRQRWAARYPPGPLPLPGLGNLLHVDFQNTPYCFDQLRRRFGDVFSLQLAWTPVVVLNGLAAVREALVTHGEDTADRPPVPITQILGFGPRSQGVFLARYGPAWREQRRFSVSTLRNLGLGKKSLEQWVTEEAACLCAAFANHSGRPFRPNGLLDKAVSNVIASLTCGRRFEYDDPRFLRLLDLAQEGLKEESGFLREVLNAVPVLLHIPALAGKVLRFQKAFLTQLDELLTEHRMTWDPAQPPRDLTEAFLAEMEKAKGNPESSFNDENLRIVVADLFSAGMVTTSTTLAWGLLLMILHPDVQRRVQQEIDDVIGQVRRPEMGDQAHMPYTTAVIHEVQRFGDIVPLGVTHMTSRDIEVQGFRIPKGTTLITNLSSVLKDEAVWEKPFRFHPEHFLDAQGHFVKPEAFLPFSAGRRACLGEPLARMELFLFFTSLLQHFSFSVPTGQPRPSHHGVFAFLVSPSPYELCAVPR
# Acetylcholinesterase (Homo sapiens), sequence (P22303 whole entry, looked up): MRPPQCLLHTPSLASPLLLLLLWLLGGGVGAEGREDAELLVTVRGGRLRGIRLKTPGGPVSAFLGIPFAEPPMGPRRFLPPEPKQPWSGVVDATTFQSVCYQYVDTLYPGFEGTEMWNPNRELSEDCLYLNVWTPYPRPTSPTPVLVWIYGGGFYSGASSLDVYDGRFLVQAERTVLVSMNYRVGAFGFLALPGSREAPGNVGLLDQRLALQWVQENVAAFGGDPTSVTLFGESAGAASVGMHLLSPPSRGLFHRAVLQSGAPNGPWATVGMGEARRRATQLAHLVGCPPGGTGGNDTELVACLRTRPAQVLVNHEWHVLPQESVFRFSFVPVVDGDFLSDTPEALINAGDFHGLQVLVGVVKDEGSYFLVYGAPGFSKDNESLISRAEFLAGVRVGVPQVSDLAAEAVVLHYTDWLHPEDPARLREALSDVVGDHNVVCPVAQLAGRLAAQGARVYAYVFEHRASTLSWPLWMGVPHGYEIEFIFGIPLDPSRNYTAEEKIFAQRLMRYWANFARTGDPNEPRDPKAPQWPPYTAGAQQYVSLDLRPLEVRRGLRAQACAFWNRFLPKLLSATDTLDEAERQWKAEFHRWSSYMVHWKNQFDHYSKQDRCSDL
# Cytochrome P450 2C9 (Homo sapiens), sequence (P11712 whole entry, looked up): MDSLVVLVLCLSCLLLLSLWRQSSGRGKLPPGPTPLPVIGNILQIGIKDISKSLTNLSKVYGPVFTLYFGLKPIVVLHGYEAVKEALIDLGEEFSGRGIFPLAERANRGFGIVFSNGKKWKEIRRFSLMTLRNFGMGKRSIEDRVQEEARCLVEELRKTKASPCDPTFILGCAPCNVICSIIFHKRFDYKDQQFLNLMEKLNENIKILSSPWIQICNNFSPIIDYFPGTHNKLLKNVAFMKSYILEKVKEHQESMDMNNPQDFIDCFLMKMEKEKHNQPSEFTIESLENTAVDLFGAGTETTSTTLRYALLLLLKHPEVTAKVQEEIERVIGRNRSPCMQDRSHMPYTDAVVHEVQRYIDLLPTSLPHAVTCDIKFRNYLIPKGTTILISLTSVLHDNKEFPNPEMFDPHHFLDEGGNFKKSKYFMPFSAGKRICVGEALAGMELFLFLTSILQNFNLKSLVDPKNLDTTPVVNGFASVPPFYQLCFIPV
# Cytochrome P450 1A2 (Homo sapiens), sequence (P05177 whole entry, looked up): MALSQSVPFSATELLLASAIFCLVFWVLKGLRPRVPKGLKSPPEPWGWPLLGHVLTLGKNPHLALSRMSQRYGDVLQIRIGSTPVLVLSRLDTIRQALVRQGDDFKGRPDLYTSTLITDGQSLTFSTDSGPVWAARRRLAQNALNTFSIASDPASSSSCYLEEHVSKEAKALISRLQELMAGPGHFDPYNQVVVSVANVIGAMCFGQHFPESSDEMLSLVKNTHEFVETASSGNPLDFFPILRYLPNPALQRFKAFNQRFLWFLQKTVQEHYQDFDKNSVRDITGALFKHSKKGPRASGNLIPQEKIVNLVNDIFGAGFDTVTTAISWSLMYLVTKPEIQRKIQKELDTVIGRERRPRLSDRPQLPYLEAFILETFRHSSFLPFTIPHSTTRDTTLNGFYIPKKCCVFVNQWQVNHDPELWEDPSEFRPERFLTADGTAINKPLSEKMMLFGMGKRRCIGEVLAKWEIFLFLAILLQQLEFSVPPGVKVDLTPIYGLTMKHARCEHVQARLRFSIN
# Nuclear receptor subfamily 1 group I member 2 (Rattus norvegicus), sequence (Q9R1A7 whole entry, looked up): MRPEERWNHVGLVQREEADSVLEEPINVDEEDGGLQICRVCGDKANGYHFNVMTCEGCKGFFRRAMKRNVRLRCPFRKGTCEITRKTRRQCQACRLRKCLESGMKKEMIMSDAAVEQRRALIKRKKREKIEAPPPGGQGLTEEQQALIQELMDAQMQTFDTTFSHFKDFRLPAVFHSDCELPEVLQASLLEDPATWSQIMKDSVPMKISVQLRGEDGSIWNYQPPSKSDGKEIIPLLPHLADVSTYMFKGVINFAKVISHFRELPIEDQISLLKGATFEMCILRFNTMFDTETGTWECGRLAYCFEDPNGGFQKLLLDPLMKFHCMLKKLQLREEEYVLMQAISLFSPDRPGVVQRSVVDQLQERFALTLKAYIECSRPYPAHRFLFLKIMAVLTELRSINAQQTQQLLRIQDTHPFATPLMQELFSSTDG
Structure (SMILES),Potency [1],Potency [2],Potency [3],Potency [4],Potency [5],Potency [6],max activation [7],outcome [8],Potency [9],Potency [10],Potency [11],Potency [12],Potency [13],Potency [14],Potency [15],Potency [16],Potency [17],Potency [18],Potency [19]
C[C@H](N)[C@H](O)c1ccc(O)c(O)c1,inactive,inactive,inactive,inactive,inactive,inactive,-1.11%,inactive,inactive,inactive,inactive,776 nM (active),inactive,inactive,inactive,inactive,inactive,,
O=C1NC(=O)C(=O)C(=O)N1,inactive,inactive,inactive,inactive,inactive,inactive,,,,inactive,inactive,inactive,inactive,inactive,inactive,inactive,inactive,,
COC1=CC(=O)O[C@@H](/C=C/c2ccc3c(c2)OCO3)C1,inactive,inactive,inactive,inactive,inactive,inactive,,,,inactive,inactive,inactive,inactive,34.1 µM (active),8.56 µM (active),2.71 µM (active),3.41 µM (active),,
O=C(O)C(F)(F)C(F)(F)C(F)(F)C(F)(F)C(F)(F)C(F)(F)C(F)(F)C(F)(F)F,inactive,inactive,inactive,inactive,inactive,21.7 µM (active),,,,inactive,inactive,inactive,inactive,inactive,71 µM (active),1.78 µM (active),inactive,inactive,
CCCCCCCCn1sccc1=O,50.1 µM (active) and 25.5 µM (active),25.5 µM (active),12.2 µM (active) and 11.4 µM (active),inactive,68.7 µM (active) and 50.9 µM (active),21.7 µM (active) and 4.04 µM (active),,,,inactive,inactive,inactive,inactive,11.3 µM (active),10.1 µM (active) and 23.5 µM (active),10.1 µM (active) and 9.37 µM (active),28.3 µM (active) and 23.5 µM (active),21.9 µM (active),
O=[N+]([O-])O[C@H]1CO[C@H]2[C@@H]1OC[C@H]2O[N+](=O)[O-],inactive,inactive,inactive,inactive,inactive,inactive,-0.141%,inactive,inactive,inactive,inactive,inactive,inactive,inactive,inactive,inactive,inactive,inactive,
Nc1ccccc1C(=O)OCC(O)CO (centres undefined),inactive,inactive,inactive,inactive,inactive,inactive,,,,inactive,inactive,inactive,inactive,inactive,inactive,inactive,inactive,inactive,inactive
